In PubChem BioAssay (NCATS):
Inconclusive results are not listed. Unless noted, the call rests on the fitted dose curve; in most records, active means well fitted curve in either direction with a large enough effect (not every such curve was filed as active); inconclusive means small, poorly fitted or top-dose-only effect, or another doubt; inactive means flat fitted curve, though single readings scatter.

Tests used:
[1] = AP1 Signaling Pathway (AID 357); details: ME-180 AP-1-bla reporter, EGF-induced, beta-lactamase ratio, 5 h; at 17.2 µM (top of the series) unless noted;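 further: ME-180 reporter cells stimulated with EGF at its EC50 level; on the % scale 0 is the no-effect control and ±100 the full control effect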
Procedure, shortened: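 Read-out was the 460nm/530nm emission ratio (excitation 405nm) after CCF4 loading for 2.5 hours at room temperature. Cells carried an AP-1-driven beta-lactamase reporter, were stimulated with EC50 EGF plus compound for 5 hours, and AC50 values came from titrations.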

[2] = NFAT Signaling Pathway (AID 444); details: Jurkat NFAT-bla M1, carbachol, beta-lactamase ratio, 5 h; at 17.2 µM (top of the series) unless noted;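 further: carbachol stimulus at about its EC50 of 1 µM final; on the % scale 0 is the no-effect control and ±100 the full control effect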
Procedure, shortened: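 Jurkat cells carrying an NFAT-driven β-lactamase reporter and co-transfected muscarinic M1 receptor were treated with compound plus carbachol (1 uM final, an EC50 level) for 5 h at 37 °C. CCF4 loading followed for 1 h at RT; 460/530 nm ratio gave %activity.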

[3] = Stat Signaling Pathway (AID 446); details: ME-180 SIE beta-lactamase reporter, IL-6 stimulated, 5 h; at 17.2 µM (top of the series) unless noted;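 further: ME-180 cervical cancer cells given 40 pM IL-6 alongside compound; SIE-controlled beta-lactamase reporter measured as 460/530 nm FRET emission ratio; on the % scale 0 is the no-effect control and ±100 the full control effect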
Procedure, shortened: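 Reporter line: ME-180 cervical carcinoma, SIE-beta-lactamase. Treatment: compound with 40 pM IL-6, 5 hrs, 37 C, in low-serum OPTI-MEM with 10 mM HEPES pH 7.3. Detection: 460/530 nm fluorescence.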

[4] = molecular target: Glucocorticoid receptor (Homo sapiens) (UniProt P04150); test: GR-GFP Redistribution (AID 450;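 active means compounds whose dose series gives a full or clear partial fitted curve of increased nuclear translocation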; further: potency means the concentration at half of the fitted maximal effect)
Glucocorticoid receptor (Homo sapiens), sequence (P04150 whole entry, looked up): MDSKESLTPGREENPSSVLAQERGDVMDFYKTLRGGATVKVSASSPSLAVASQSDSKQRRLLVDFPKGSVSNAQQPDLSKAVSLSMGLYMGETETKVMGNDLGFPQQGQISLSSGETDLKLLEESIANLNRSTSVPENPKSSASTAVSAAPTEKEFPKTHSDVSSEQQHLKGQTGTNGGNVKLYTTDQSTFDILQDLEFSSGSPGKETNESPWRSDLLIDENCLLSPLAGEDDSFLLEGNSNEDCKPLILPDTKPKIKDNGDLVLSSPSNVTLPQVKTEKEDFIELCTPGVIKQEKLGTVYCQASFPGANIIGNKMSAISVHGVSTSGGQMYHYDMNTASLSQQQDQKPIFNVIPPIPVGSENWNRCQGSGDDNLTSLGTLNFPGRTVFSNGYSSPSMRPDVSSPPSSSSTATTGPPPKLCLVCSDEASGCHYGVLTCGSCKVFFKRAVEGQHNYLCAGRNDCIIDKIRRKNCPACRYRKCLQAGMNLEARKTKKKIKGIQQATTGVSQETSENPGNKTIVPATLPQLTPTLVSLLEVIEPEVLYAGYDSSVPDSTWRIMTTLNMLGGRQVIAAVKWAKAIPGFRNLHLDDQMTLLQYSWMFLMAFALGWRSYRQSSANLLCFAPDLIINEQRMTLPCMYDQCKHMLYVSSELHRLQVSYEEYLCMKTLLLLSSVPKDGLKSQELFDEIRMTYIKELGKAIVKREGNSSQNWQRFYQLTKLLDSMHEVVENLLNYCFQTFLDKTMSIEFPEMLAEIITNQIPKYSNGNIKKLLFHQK

COC(=O)c1[nH]c2cc(OC)ccc2c1NC(=O)CN1CCC(C(N)=O)CC1
inactive: activity change, negative = inhibition [1] -3.69% | activity change, negative = inhibition [2] -2.98% | activity, negative = inhibition [3] 0.718% | Potency [4] > 20.6 µM

CC1(C)Cc2c(sc3[nH]c(=S)n(Cc4ccco4)c(=O)c23)CO1
inactive: activity change, negative = inhibition [1] -2.74% | activity change, negative = inhibition [2] -5.17% | activity, negative = inhibition [3] -8.92% | Potency [4] > 20.6 µM

O=C(C1=C(O)C(=O)N(CCCN2CCOCC2)C1c1ccccn1)c1cccs1 (stereo not given)
inactive: activity change, negative = inhibition [1] -0.154% | activity change, negative = inhibition [2] -1.18% | activity, negative = inhibition [3] -0.582% | Potency [4] > 20.6 µM

O=C(c1ccc(-n2cnnn2)cc1)N1CCOCC1
inactive: activity change, negative = inhibition [1] 10.3% | activity change, negative = inhibition [2] -0.0644% | activity, negative = inhibition [3] 12.1% | Potency [4] > 20.6 µM

COc1ccc(-c2cc(=O)[nH]c(=O)[nH]2)cc1
inactive: activity change, negative = inhibition [1] 6.12% | activity change, negative = inhibition [2] -4.97% | activity, negative = inhibition [3] -5.47% | Potency [4] > 20.6 µM

C=CCNc1nc(C)nc(OC)n1
inactive: activity change, negative = inhibition [1] 8.25% | activity change, negative = inhibition [2] 13.9% | activity, negative = inhibition [3] 4.41% | Potency [4] > 20.6 µM

COc1ccc(C=NCCCN2CCOCC2)cc1
inactive: activity change, negative = inhibition [1] -8.54% | activity change, negative = inhibition [2] -2.1% | activity, negative = inhibition [3] -3.86% | Potency [4] > 20.6 µM

Cc1c(/C(O)=C2\C(=O)C(=O)N(CCN(C)C)C2c2cccnc2)cnn1-c1ccccc1 (stereo not given)
inactive: activity change, negative = inhibition [1] 1.75% | activity change, negative = inhibition [2] 9.15% | activity, negative = inhibition [3] 0.0911% | Potency [4] > 20.6 µM

O=C(c1nsnc1-c1ccccc1O)N1CCCCC1
inactive: activity change, negative = inhibition [1] 12.2% | activity change, negative = inhibition [2] 6.47% | activity, negative = inhibition [3] -2.4% | Potency [4] > 20.6 µM

Cc1[nH]nc(-c2ccc(O)cc2O)c1Oc1ccccc1
inactive: activity change, negative = inhibition [1] -8.71% | activity change, negative = inhibition [2] -25.7% | activity, negative = inhibition [3] -21.9% | Potency [4] > 20.6 µM

CN1CCC2(CC1)C1CN(C)CC=C1C(C#N)=C(N)C2(C#N)C#N (stereo not given)
inactive: activity change, negative = inhibition [1] 6.27% | activity change, negative = inhibition [2] 13.7% | activity, negative = inhibition [3] 12.8% | Potency [4] > 20.6 µM

CC12CN3CC(=O)N4CC5(C)CN(CC(C)(C4)C5=O)C(=O)CN(C1)CC(C)(C3)C2=O
inactive: activity change, negative = inhibition [1] -1.13% | activity change, negative = inhibition [2] 2.81% | activity, negative = inhibition [3] 0.401% | Potency [4] > 20.6 µM

N#CCCSCc1ccc(OCC(=O)O)cc1
inactive: activity change, negative = inhibition [1] 2.01% | activity change, negative = inhibition [2] -0.583% | activity, negative = inhibition [3] 0.185% | Potency [4] > 20.6 µM

O=C(NCCC1=CCCCC1)c1ccc(=O)oc1
inactive: activity change, negative = inhibition [1] -16% | activity change, negative = inhibition [2] -4.94% | activity, negative = inhibition [3] 7.23% | Potency [4] > 20.6 µM

O=S(=O)(/C=C/c1ccccc1)Nc1ccc2c(c1)OCO2
inactive: activity change, negative = inhibition [1] -20.8% | activity change, negative = inhibition [2] -26.9% | activity, negative = inhibition [3] -22.1% | Potency [4] > 20.6 µM

COc1ccc(-c2nnc3sc(COc4ccccc4)nn23)cc1
inactive: activity change, negative = inhibition [1] -22.1% | activity change, negative = inhibition [2] -15.2% | activity, negative = inhibition [3] -8.06% | Potency [4] > 20.6 µM

Cc1ccc(NC(=O)Cn2nc(C)c3ccccc3c2=O)cc1
inactive: activity change, negative = inhibition [1] 14.3% | activity change, negative = inhibition [2] 10.1% | activity, negative = inhibition [3] 6.34% | Potency [4] > 20.6 µM

CN(C)C(=O)COn1c(SCC(=O)N(C)C)nc2ccccc2c1=O
inactive: activity change, negative = inhibition [1] 6.36% | activity change, negative = inhibition [2] 14.2% | activity, negative = inhibition [3] 2.27% | Potency [4] > 20.6 µM

Cc1cc(C)n(C(=O)CNC(=O)C2COc3ccccc3O2)n1 (stereo not given)
inactive: activity change, negative = inhibition [1] 15.9% | activity change, negative = inhibition [2] -7.83% | activity, negative = inhibition [3] 24.9% | Potency [4] > 20.6 µM

CCOC(=O)c1c(N)sc2c1CCC1C(=O)N(C3CCCCC3)C(=O)C21 (stereo not given)
inactive: activity change, negative = inhibition [1] -12.9% | activity change, negative = inhibition [2] -2.94% | activity, negative = inhibition [3] -6.61% | Potency [4] > 20.6 µM

Fc1ccc(C2C3=C(Nc4ncnn42)c2ccccc2OC3c2ccncc2)cc1 (stereo not given)
inactive: activity change, negative = inhibition [1] -29% | activity change, negative = inhibition [2] -17% | activity, negative = inhibition [3] -12.3% | Potency [4] > 20.6 µM

O=C1C2CC=C(Cl)CC2C(=O)N1CNc1ccccn1 (stereo not given)
inactive: activity change, negative = inhibition [1] -0.589% | activity change, negative = inhibition [2] -12.9% | activity, negative = inhibition [3] 7.34% | Potency [4] > 20.6 µM

COc1ccccc1-n1c(=O)c2c3c(sc2n2c(SC(C)C)nnc12)CCC3
inactive: activity change, negative = inhibition [1] -5.57% | activity change, negative = inhibition [2] -27.1% | activity, negative = inhibition [3] 10.5% | Potency [4] > 20.6 µM

Cn1c(O)c(C=Nc2ccc(Cc3ccncc3)cc2)c(=O)n(C)c1=O
inactive: activity change, negative = inhibition [1] -2.77% | activity change, negative = inhibition [2] -10.1% | activity, negative = inhibition [3] -1.74% | Potency [4] > 20.6 µM

COc1ccc(N2C(=O)CC(N(Cc3ccc(S(N)(=O)=O)cc3)C(C)=O)C2=O)cc1 (stereo not given)
inactive: activity change, negative = inhibition [1] 5.04% | activity change, negative = inhibition [2] -2.46% | activity, negative = inhibition [3] 2.66% | Potency [4] > 20.6 µM
